HCMV inh – human cytomegalovirus inhibition | HFF cells, HCMV-luciferase reporter, 72 h; stronger effect = lower value | activity change, negative = inhibition, % at 57.5 µM | 4.5% of 410,000 active; in the data active = activity change below about -60%; inconclusive = no clear call, values can overlap the other calls; inactive = above about -39%
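Luciferase read-out from HCMV-luciferase-infected HFFs (MOI 1 PFU/cell) 72 h post infection at 37C; compounds added after 16 h cell attachment; activity normalized between buffer-only basal and Salinomycin (10uM) inhibitor controls.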
MARV entry inh – Marburg virus entry inhibition; Marburg virus pseudotyped entry inhibition, cell reporter; Potency, µM (series often up to 37.8 µM), for the others: at the top dose activity change, negative = inhibition, usual class: inhibitors; 1.8% of 300,000 active; calls by dose curve; tested in HEK293 cells; also: potency is read from the fitted curve at half-maximal effect
FMDV inh – blocks foot and mouth disease virus; Potency, µM (titrated, usually from 57.9 µM), inactives show at the top dose activity change, negative = inhibition, usual class: inhibitors; 1.2% of 410,000 active; FMDV antiviral cell-based qHTS; calls by dose curve; tested in HEK293T cells; also: read-out not given here; potency is read from the fitted curve at half-maximal effect; nearly all actives have a fitted effect of over 45% in size
Lassa entry inh – Lassa virus entry inhibition | Lassa virus pseudotype entry inhibition, cell reporter | Potency, µM (series often up to 37.9 µM), without a hit: at the top dose activity change, negative = inhibition, most hits filed as inhibitors | 1.2% of 300,000 active; calls by dose curve; tested in HEK293 cells; also: potency is read from the fitted curve at half-maximal effect; nearly all actives have a fitted effect of over 50% in size
Numbers without * were called inactive; [ ] = remark or other dose. Shown are actives, neighbours in structure and some others; about 6.2% of the full set was active somewhere. % is scaled to controls: 0 for no effect and ±100 for the full control effect.

`CC(C)CNC(=S)Nc1ccc(Oc2ccccc2)cc1` gave HCMV inh -62.7*, MARV entry inh inconclusive, FMDV inh 19.8% and Lassa entry inh -20.2%.
`Cc1cc(C)c(S(=O)(=O)Nc2ccccc2-c2ccccc2)c(C)c1` gave HCMV inh -78.6*, MARV entry inh inconclusive, FMDV inh inconclusive and Lassa entry inh inconclusive.
`CCOCCCn1c(SCC(=O)Nc2ccccc2)nc2ccccc2c1=O` gave HCMV inh -38.4, MARV entry inh -20.3%, FMDV inh -19.6% and Lassa entry inh inconclusive.
Screening Cc1cc(C)cc(NC(=O)COc2ccc(C(=S)N3CCOCC3)cc2)c1 returned HCMV inh -62.1*, MARV entry inh inconclusive, FMDV inh -24.1% and Lassa entry inh -0.3%.
Screening O=C(NC1CCCc2ccccc21)c1cc(F)cc(F)c1 (centres undefined) returned HCMV inh -36.7, MARV entry inh 9.1%[46.1 µM], FMDV inh -4.9% and Lassa entry inh 7.0%[46.1 µM].
For O=C(CSc1nnc(-c2ccccc2)n1Cc1ccco1)Nc1ccc2c(c1)OCCO2 the results were HCMV inh 44.5, MARV entry inh 7.5%, FMDV inh 10.5% and Lassa entry inh 4.5%.
COC(=O)C1=C(c2ccc(F)cc2OCc2ccccc2)C[C@@H]2CC[C@H]1N2C(=O)NCc1ccc2c(c1)OCO2 was read as HCMV inh -26.1 and FMDV inh -22.8%.
Cc1csc(SC(C)C(=O)Nc2ccccc2C)n1 (centres undefined) was read as HCMV inh -17.3 and FMDV inh -4.7%.
For CCCCOC(=O)c1ccc(NC(=S)NC(=O)c2c(Br)c(C)nn2C)cc1 the results were HCMV inh -64.2*, MARV entry inh inconclusive, FMDV inh -15.6% and Lassa entry inh 4.0%.
`CCN1C(=O)c2ccccc2Sc2ccc(NC(=O)c3ccc(Cl)cc3)cc21` gave HCMV inh 12.1, FMDV inh -16.0% and Lassa entry inh 18.1%[46.1 µM].
For COc1ccccc1-n1c(SCC(=O)Nc2ccc3c(c2)OCO3)nc2c(c1=O)SCC2 the results were HCMV inh -28.5, MARV entry inh -5.1%, FMDV inh -13.0% and Lassa entry inh inconclusive.
Screening Cc1onc(-c2ccccc2)c1C(=O)Nc1sc2c(c1C#N)CCC2 returned HCMV inh inconclusive, MARV entry inh 4.61µM*, FMDV inh inconclusive and Lassa entry inh inconclusive.
CC(C)Sc1nc2ccc(Br)cc2[nH]1 was read as HCMV inh -102.3*, MARV entry inh inconclusive, FMDV inh 29.2% and Lassa entry inh 7.0%[46.1 µM].
Screening CCOC(=O)[C@H]1[C@H]2COc3ccc(Cl)cc3[C@@H]2N2C(=O)CN(Cc3ccc(Cl)cc3)C(=O)[C@@]12C returned HCMV inh -99.4* and FMDV inh inconclusive.
For CC(C(=O)N1CCOCCOCCOCCOCCOCC1)N1C(=O)c2ccccc2C1=O (centres undefined) the results were HCMV inh -4.6, MARV entry inh 12.5%[46.1 µM], FMDV inh -12.1% and Lassa entry inh inconclusive.
CC(NC(=O)CN1C(=O)NC2(CCCCCC2)C1=O)c1ccccc1 (centres undefined) was read as HCMV inh -61.0*, MARV entry inh inconclusive, FMDV inh 9.9% and Lassa entry inh 7.5%.
COc1ccccc1/C=C/C=N/Nc1cccc(C(=O)O)c1 was read as HCMV inh 116.1, MARV entry inh inconclusive, FMDV inh -31.9% and Lassa entry inh 5.01µM*.
For O=S(=O)(NCC1CCCO1)c1ccc(-c2ccc(S(=O)(=O)NCC3CCCO3)cc2)cc1 (centres undefined) the results were HCMV inh -93.2*, MARV entry inh -37.9%[46.1 µM] and FMDV inh -24.6%.
Screening CC(=O)N(c1ccc(Cl)cc1)c1cn(C(C)=O)c2ccccc12 returned HCMV inh 72.2, MARV entry inh inconclusive, FMDV inh -16.1% and Lassa entry inh -27.5%[46.1 µM].
For Cc1cccc(OCCn2c(=O)n(C)c3ccccc32)c1 the results were HCMV inh 128.5 and FMDV inh 42.8%.
For O=C(Oc1ccc(C(=S)N2CCOCC2)cc1)c1ccccc1 the results were HCMV inh -19.8, MARV entry inh inconclusive, FMDV inh -3.4% and Lassa entry inh 7.8%[46.1 µM].
For O=C1NC(c2ccccc2)=C(c2nc3ccccc3s2)C(c2ccccc2)N1 (centres undefined) the results were HCMV inh 48.7, MARV entry inh -21.3%, FMDV inh inconclusive and Lassa entry inh 9.2µM*.
`CN1CCN(c2ncnc3c2ncn3[C@H]2CN(Cc3ccncc3)C[C@@H](CO)O2)CC1` gave HCMV inh -12.1 and FMDV inh -8.2%.
`Cc1ccc(NC(=O)c2cc(NC(=O)C3CC=CCC3C(=O)O)ccc2N2CCOCC2)cc1Cl` (centres undefined) gave HCMV inh 17.2, MARV entry inh -13.4%, FMDV inh 0.0% and Lassa entry inh -7.0%.
`CN(C)c1ccc(/C=c2\sc3n(c2=O)CCCN=3)cc1` gave HCMV inh -35.5, MARV entry inh inconclusive, FMDV inh -22.9% and Lassa entry inh 2µM*.
Cc1nc(S/C(C(=O)O)=C2/C(=O)Nc3ccccc32)n[nH]1 was read as HCMV inh 32.3 and FMDV inh 2.51µM*.
C[C@@H]1CC[C@H]2C(=O)O[C@H](COc3ccc(C(C)(C)C)cc3)CN2[C@@H]1c1ccc(Br)cc1 was read as MARV entry inh inconclusive and Lassa entry inh -27.5%[14.3 µM].
Screening CCc1ccc(/C=N/NC(=O)c2cc(C3CC3)nc3ccc(Br)cc23)s1 returned HCMV inh -63.3*, MARV entry inh inconclusive, FMDV inh 0.0% and Lassa entry inh inconclusive.
Screening CCN(CC)c1ccc(/C=N/NC(=S)NC)c(O)c1 returned HCMV inh -12.6 and FMDV inh 46.7%.
Cc1ccc(-n2c(=O)[nH]c3ncccc3c2=O)cc1 was read as HCMV inh -25.3 and FMDV inh -10.6%.
`COCCNC(=S)N1CCc2cc(OC)c(OC)cc2C1COc1cc(C)cc(C)c1` (centres undefined) gave HCMV inh 20.5, MARV entry inh 7.94µM*, FMDV inh -14.4% and Lassa entry inh -0.8%.
Cc1noc(-c2ccc(Cl)cc2)c1C(=O)O/N=C(\N)c1ccc(C(C)(C)C)cc1 was read as HCMV inh -99.7*, MARV entry inh inconclusive, FMDV inh 25.1µM* and Lassa entry inh inconclusive.
Screening O=C(CNc1cccc(F)c1)Nc1cccc(S(=O)(=O)N2CCCCC2)c1 returned HCMV inh 3.6, MARV entry inh 0.8%[46.1 µM], FMDV inh 17.2% and Lassa entry inh -9.4%.
Screening O=C(Nc1ccccc1)Nc1ncc([N+](=O)[O-])s1 returned HCMV inh -98.2*, MARV entry inh inconclusive, FMDV inh 10µM* and Lassa entry inh 7.08µM*.
Screening COCc1nn2c(N)c(-c3ccccc3)cnc2c1-c1ccccc1 returned HCMV inh 19.7, MARV entry inh 11.8%[46.1 µM], FMDV inh 23.3% and Lassa entry inh inconclusive.
For CCc1nnc(NC(=O)CSc2nc(C)cc(C)c2C#N)s1 the results were HCMV inh 21.7, MARV entry inh 7.94µM*, FMDV inh -9.3% and Lassa entry inh inconclusive.
